This is an account of results in PubChem BioAssay (NCI).

Each structure is given as a SMILES string. The panel holds about 79,000 compounds, 15% with a hit somewhere; the sample as a whole holds those more often. Unmarked numbers belong to inactive results. The source made the active and inactive calls. No stated cut-off is given here; in the data, active means growth inhibition above about 70%; inactive means the rest.

Test [1] is described as follows: NCI Yeast Anticancer Drug Screen. Data for the rad50 strain (AID 155).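 Further: 0% = growth of vehicle-only cultures of the same strain.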 The settings on record: S. cerevisiae rad50 strain growth inhibition; at 50.0 µM; hits give high values. The gist of the method: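 A DNA repair-deficient yeast mutant serves as the test organism; compound-induced growth inhibition is calculated against vehicle-treated cells.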
The nature of test [2]: NCI Yeast Anticancer Drug Screen. Data for the mec2-1 strain (AID 157). The settings on record: S. cerevisiae mec2-1 strain, at 50.0 µM, hits give high values. The method, boiled down:
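Each compound was tested on mec2-1 yeast, a strain altered in DNA damage repair or cell cycle control. Growth inhibition is reported relative to vehicle.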

A short description of test [3]: NCI Yeast Anticancer Drug Screen. Data for the sgs1 mgt1 strain (AID 161).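 Further: 0% = growth of cultures given vehicle only.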 As to conditions: S. cerevisiae sgs1 mgt1 strain, at 50.0 µM, hits give high values. The gist of the method:
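Test agents were incubated with a DNA-repair-mutant yeast strain. Growth was then read and compared against vehicle-treated controls.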

Test [4] in a line: NCI Yeast Anticancer Drug Screen. Data for the cln2 rad14 strain (AID 165).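 Further: 0% = growth equal to vehicle treated cultures.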 The settings on record: S. cerevisiae cln2 rad14 strain, at 50.0 µM, hits give high values. The gist of the method:
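Test compounds were added to cln2 rad14 yeast cultures; inhibition of growth was then determined by comparison with vehicle treatment.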

Test [5] in a line: NCI Yeast Anticancer Drug Screen. Data for the bub3 strain (AID 167). As to conditions: S. cerevisiae bub3 mutant strain, at 50.0 µM, hits give high values. The method, boiled down:
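Inhibition values come from growth of compound-treated mutant yeast normalised to vehicle-treated controls.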

Test [6] can be described thus: NCI Yeast Anticancer Drug Screen. Data for the mlh1 rad18 strain (AID 175). As to conditions: S. cerevisiae mlh1 rad18 strain growth inhibition; at 50.0 µM; hits give high values. The gist of the method: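 Inhibition values reflect reduced growth of mutant yeast versus vehicle-treated controls following compound exposure; the mutations affect DNA damage repair.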

With `O=S(=O)(O)NNc1ccc(N=Nc2ccccc2)cc1`, the growth inhibition in test [1] is 0.2%; in test [2], -12.9%; in test [3], -3.95%; in test [4], 11.3%; in test [5], -0.75%; in test [6], 4.75%.

On to `Cc1cc(=O)oc2c(CNC(CC(C)C)C(=O)O)c(O)ccc12` (stereo unspecified), for which the growth inhibition was -51.9% in test [1]; -32.3% in test [2]; -46.6% in test [3]; -16.4% in test [4]; -24.8% in test [5]; -63.1% in test [6].

For `COc1ccc(C(=O)N/N=C/c2ccccc2Cl)cc1`, the growth inhibition in test [1] is 1%; in test [2] it was 0.45%; in test [3], 19.1%; in test [4] it was -10.6%; in test [5], 19.4%; in test [6], 18.4%.

Regarding `COC[C@@H](N=CN1CCc2cc(OC)c(OC)cc2C1)C(C)(C)C`, the growth inhibition in test [1] was -31.2%; in test [2], -18.2%; in test [3], -14.6%; in test [4], 13%; in test [5], -11.3%; in test [6] it was -17%.

Regarding `OC1CCCNC1` (stereo unspecified), the growth inhibition is 16.9% in test [1]; -4.5% in test [2]; 21.1% in test [3]; 18.1% in test [4]; 14.5% in test [5]; 30.2% in test [6].

As to `c1ccc2c(SCN3CCOCC3)cccc2c1` (tested in a mixture with another compound), the growth inhibition in test [1] was 35%; in test [2] it was 21.6%; in test [3] it was 39%; in test [4] it was 40.9%; in test [5], 21.8%; in test [6] it was 29.8%.

`CCC(=O)NC1CCCCC1`: the growth inhibition in test [1] is 8.6%; in test [2], 3.5%; in test [3], 19.2%; in test [4], -15.3%; in test [5] it was -13.9%; in test [6] it was 1.4%.

For the compound `COC(=O)c1nc2c(n(C)/c1=N/C(=O)Nc1ccccc1)CCCC2`, the growth inhibition is 61.5% in test [1]; -2.9% in test [2]; 4.25% in test [3]; -7.65% in test [4]; 4.65% in test [5]; -50.6% in test [6].

As to `Cc1nc2ccccc2c(=O)o1`, the growth inhibition in test [1] was -12.2%; in test [2], 7.05%; in test [3] it was 9.85%; in test [4], 15.1%; in test [5], -5.65%; in test [6], -21%.

For `Cc1nnc2n1N=C(c1ccc(O)c(O)c1O)CS2`, the growth inhibition in test [1] was 2.9%; in test [2], -3.15%; in test [3], -4.7%; in test [4], 7.4%; in test [5] it was 1.75%; in test [6], -6.1%.

For the compound `CCOP(=O)(OCC)C(F)(F)Cc1cnc(C)c2c1COC(C)(C)O2`, the growth inhibition in test [1] was -14.8%; in test [2], -34.8%; in test [3], -32.5%; in test [4], -16.7%; in test [5] it was 17.9%; in test [6], -27.3%.

Consider `CCOC(=O)c1cn(C)c2c1C(O)=C(C(=O)OC)CC(=O)N2`, for which the growth inhibition was 4.5% in test [1]; 1.1% in test [2]; -14.2% in test [3]; 7.2% in test [4]; -12.6% in test [5]; -26.8% in test [6].

Take `O=C1CN(c2ccc(Cl)cc2)C(=O)CN1CCN1CC(=O)N(c2ccc(Cl)cc2)CC1=O`: the growth inhibition in test [1] is -43.5%; in test [2], -10.3%; in test [3], -3.25%; in test [4], 10.6%; in test [5], -39.6%; in test [6], -23.6%.

In the case of `CC1(C)CC23C4COC(=O)C2CCC1C3CC4=O` (stereo unspecified), the growth inhibition in test [1] is -7.25%; in test [2] it was -18.1%; in test [3], 20.4%; in test [4], -0.7%; in test [5], -0.25%; in test [6], -21.4%.

For `CC1(O)C=CC2CCC1C2O` (stereo unspecified), the growth inhibition in test [1] was 11.9%; in test [2], -2.55%; in test [3] it was 10%; in test [4], 19.2%; in test [5] it was 0.15%; in test [6], 19.6%.

On to `O=[N+]([O-])c1ccc(C(O)C(c2ccccc2)S(=O)(=O)N2CCCCC2)cc1` (stereo unspecified), for which the growth inhibition was 40.6% in test [1]; -2.75% in test [2]; 17.1% in test [3]; -31.9% in test [4]; -0.5% in test [5]; 24.9% in test [6].

For `CC1(C)N=C(N)NC(Nc2ccccc2)=N1`, the growth inhibition in test [1] is -0.2%; in test [2] it was -6.5%; in test [3] it was -27.6%; in test [4] it was -26.9%; in test [5], -10.8%; in test [6] it was -0.05%.

Regarding `CCCc1cc(C)cc(N=Cc2ccccc2)c1O`, the growth inhibition is 96.6% (active) in test [1]; 97.6% (active) in test [2]; 93.8% (active) in test [3]; 97.8% (active) in test [4]; 97% (active) in test [5]; 97.2% (active) in test [6].

In the case of `Cc1cc([N+](=O)[O-])ccc1NC(=O)C(=O)C(C(=O)c1ccccc1-c1ccccc1)C1OC(=O)c2ccccc21` (stereo unspecified), the growth inhibition was 12% in test [1]; 12.4% in test [2]; -5.4% in test [3]; -52% in test [4]; 6.8% in test [5]; 41.5% in test [6].

Consider `C1CSC(SCCCSC2SCCCS2)SC1`, for which the growth inhibition in test [1] was -4.1%; in test [2], 5.3%; in test [3] it was -9.9%; in test [4], -7.1%; in test [5] it was -12.2%; in test [6], -14.1%.

As to `COc1ccc(/C=C2\CCC/C(=C\c3ccc(O)c(CN4CCCCC4)c3)C2=O)cc1`, the growth inhibition in test [1] was 89.2% (active); in test [2] it was 85.5% (active); in test [3], 91.2% (active); in test [4] it was 83% (active); in test [5], 89.1% (active); in test [6], 91.2% (active).
